Test [1] relates to Vero E6 infected with SARS-CoV-2. Nature of the test: morphology score (similarity to uninfected cells); higher = more like uninfected cells. The following applies: 24 h.
Test [2] has the same test system. Kind of test: SARS-CoV-2 infection rate relative to infected DMSO; higher = more infection, active = 60 or less. The following applies: 24 h.

Compound `CCCn1c(=O)c2[nH]c(-c3cnn(Cc4cccc(C(F)(F)F)c4)c3)nc2n(CC)c1=O` (10 µM) registered a morphology score in test [1] of 0.163. In addition, in test [2], the SARS-CoV-2 infection rate was 103% (inactive).
Compound `O=[N+]([O-])c1ccc2nc(COCc3nc4ccc([N+](=O)[O-])cc4[nH]3)[nH]c2c1` (10 µM) returned a morphology score in test [1] of -0.00439. Besides, the SARS-CoV-2 infection rate in test [2] is 94.5% (inactive).
In the case of `C/C=C/C=C/C(=O)O` [sorbic-acid] (10 µM), the morphology score in test [1] is -0.0925. Also, in test [2], the SARS-CoV-2 infection rate was 101% (inactive).
For `COc1ccc(-c2c(C)c(C(=O)NN3CCCCC3)nn2-c2ccc(Cl)cc2Cl)cc1` (10 µM) the same measures were 0.154 and 86% (inactive).
In test [1], `CCN(CC)CCNC(=O)c1cc(Br)c(N)cc1OC` [bromopride] (10 µM) yielded a morphology score of -0.115. For the same compound, the SARS-CoV-2 infection rate in test [2] is 116% (inactive).
For `C#Cc1cnc2nc(O)n(C(CC)CC)c2n1` [tirasemtiv] (10 µM) the same measures were -0.109 and 104% (inactive).
For `O[C@@H](CN1CCC(Cc2ccc(F)cc2)CC1)c1ccc(Cl)cc1` (racemic) [eliprodil] (10 µM) the same measures were 0.218 and 87% (inactive).
The corresponding values for `COC(=O)[C@@H]1C[C@H](OC(C)=O)C(=O)[C@H]2[C@@]1(C)CC[C@H]1C(=O)O[C@H](c3ccoc3)C[C@]21C` [salvinorin-A] (10 µM) are 0.127 and 100% (inactive).
`Oc1ccc(Cl)c2cccnc12` [cloxyquin] (10 µM) returned a morphology score in test [1] of -0.13. The SARS-CoV-2 infection rate in test [2] was 109% (inactive).
For `COC(=O)C[C@](O)(CCCC(C)(C)O)C(=O)O[C@@H]1C(OC)=C[C@]23CCCN2CCc2cc4c(cc2[C@H]13)OCO4` [homoharringtonine] (10 µM) the same measures were 0.837 and 23% (active).
In test [1], `OC(CNCC(O)C1CCc2cc(F)ccc2O1)C1CCc2cc(F)ccc2O1` (stereo not given) [nebivolol] (10 µM) returned a morphology score of 0.0502. Besides, the SARS-CoV-2 infection rate in test [2] was 108% (inactive).
For `CCn1c(=O)/c(=C2\Sc3ccccc3N2C)s/c1=C\c1cccc[n+]1CC` (10 µM) the same measures were 0.136 and 106% (inactive).
The corresponding values for `CCCCCNCC(N)=O` [milacemide] (10 µM) are 0.0276 and 99% (inactive).
For `Nc1ncnc2c1ncn2[C@@H]1O[C@H](C[C@@H](N)CC[C@H](N)C(=O)O)[C@@H](O)[C@H]1O` [sinefungin] (10 µM) the same measures were 0.0839 and 109% (inactive).
In test [1], `Cc1cc(C(C#N)c2ccc(Cl)cc2)c(Cl)cc1NC(=O)c1cc(I)cc(I)c1O` (stereo not given) [closantel] (10 µM) displayed a morphology score of 0.257. In test [2], the SARS-CoV-2 infection rate was 91.5% (inactive).
The corresponding values for `Cc1cc(NS(=O)(=O)c2ccc(N)cc2)no1` [sulfamethoxazole] (10 µM) are 0.128 and 94.5% (inactive).
For `CC12CCC(CC1=O)C2(C)C` (stereo not drawn) [camphor-(+)] (10 µM) the same measures were 0.101 and 107% (inactive).
The corresponding values for `CC(C)(Sc1ccncc1-c1ccc(C#N)c2ccccc12)C(=O)O` [verinurad] (10 µM) are 0.122 and 98% (inactive).
On to `CCOC(=O)c1ncn2c1[C@@H]1CCCN1C(=O)c1cc(OC)ccc1-2` (10 µM), for which the morphology score in test [1] was 0.286. Further, the SARS-CoV-2 infection rate in test [2] was 95% (inactive).
The corresponding values for `CC1=C(/C=C/C(C)=C/C=C/C(C)=C/C(=O)O)C(C)(C)CCC1` [tretinoin] (10 µM) are -0.0366 and 104% (inactive).
Turning to `Cc1c(NC(=O)N2CCOCC2)ccc2c1c1ccccc1n2C(C)C` (10 µM), the morphology score in test [1] was 0.121. In test [2], the SARS-CoV-2 infection rate was 106% (inactive).
For `O=C(O)Cc1cccc2c(=O)cc(-c3ccccc3)oc12` [mitoflaxone] (10 µM) the same measures were 0.0177 and 106% (inactive).
The corresponding values for `O=C(NCCCNc1nc(Nc2cccc(NC(=O)N3CCCC3)c2)ncc1I)c1cccs1` (0.833333 µM) are 0.0981 and 118% (inactive).
The corresponding values for `O=C1/C(=C/c2ccccc2)C[C@@]2(O)[C@H]3Cc4ccc(O)c5c4[C@@]2(CCN3CC2CC2)[C@H]1O5` (0.833333 µM) are 0.732 and 23.5% (active).
In turn, `COc1ccc(-c2ccc3cc(C(=O)O)ccc3c2)cc1C12CC3CC(CC(C3)C1)C2` [adapalene] (10 µM) came in with a morphology score in test [1] of -0.091. The SARS-CoV-2 infection rate in test [2] is 104% (inactive).
`Nc1cc2c3ccccc3ccc2c2ccccc12` [6-aminochrysene] (10 µM) returned a morphology score in test [1] of 0.144. In addition, the SARS-CoV-2 infection rate in test [2] was 101% (inactive).
The corresponding values for `C[C@]12CCC(=O)C=C1CC[C@@H]1[C@@H]2CC[C@@]2(C)[C@H]1CC[C@]2(C)O` [17-alpha-Methyltestosterone] (10 µM) are 0.0827 and 108% (inactive).
In test [1], `C=C(C)[C@@H]1CC=C(CO)CC1` [perillyl-alcohol] (10 µM) registered a morphology score of 0.0351. Besides, the SARS-CoV-2 infection rate in test [2] was 100% (inactive).
For `Cc1c(C)c2c(c(C)c1O)CCC(C)(C)O2` (10 µM) the same measures were -0.0795 and 116% (inactive).
`CCOC(=O)OC(C)OC1=C(C(=O)Nc2ccccn2)N(C)S(=O)(=O)c2ccccc21` (stereo not given) [ampiroxicam] (10 µM): the morphology score in test [1] is -0.00273. Also, the SARS-CoV-2 infection rate in test [2] is 102% (inactive).
